# Measurements: article PMC8384837, “Expanding the binding specificity for RNA recognition by a PUF domain”
# Changes are numbered by the printed parent chain.
# Legend:
# Test in all cases: yeast three-hybrid, YBZ-1, SC-Leu-His + 0.5 mM 3-AT, 4 days
# Details in all cases: tags: N-Gal4 AD-HA kept; label: inside an RPR1-promoter hybrid RNA with tandem MS2 sites; ssRNA
# PUM1 PUF domain R4-GHW = PUM1 PUF domain R4-GHW (Homo sapiens, UniProt Q14671 828-1176, N971G;Q975W)
# Method in brief: (§1)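 The interaction score is the log change in variant frequency from input to selection. Scores were computed in log2 with a pseudocount of 1 for absent variants, using Illumina sequencing of PCR-amplified repeat regions. The input came from four days on SC-Leu and the selection from four days on SC-Leu-His + 0.5 mM 3-AT. The cells were strain YBZ-1 (LexA–MS2 coat fusion, HIS3 reporter) co-expressing Pumilio-1 PUF domain libraries and matching RNA elements from a centromeric plasmid.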
# PUM1 PUF domain R4-CMN = PUM1 PUF domain R4-CMN (Homo sapiens, UniProt Q14671 828-1176, N971C;H972M;Q975N)
# Method in brief: as §1
# PUM1 PUF domain R6-RYG = target: T1, PUM1 PUF domain R6-RYG (Homo sapiens, UniProt Q14671 828-1176, N1043R;Q1047G)
# T1 sequence: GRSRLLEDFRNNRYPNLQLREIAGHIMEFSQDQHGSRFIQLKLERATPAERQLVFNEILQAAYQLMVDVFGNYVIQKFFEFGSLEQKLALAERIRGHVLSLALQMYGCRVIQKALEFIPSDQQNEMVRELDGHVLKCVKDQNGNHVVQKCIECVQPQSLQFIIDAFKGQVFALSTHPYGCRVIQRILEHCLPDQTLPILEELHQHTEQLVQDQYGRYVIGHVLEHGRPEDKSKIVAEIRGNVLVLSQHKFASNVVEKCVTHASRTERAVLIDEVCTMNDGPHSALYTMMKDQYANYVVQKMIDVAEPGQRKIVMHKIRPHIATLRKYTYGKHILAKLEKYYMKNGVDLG
# Method in brief: as §1
# PUM1 PUF domain R8-RRY = PUM1 PUF domain R8-RRY (Homo sapiens, UniProt Q14671 828-1176, N1122R;Y1123R;Q1126Y)
# Method in brief: as §1
# PUM1 PUF domain R4-WGV = PUM1 PUF domain R4-WGV (Homo sapiens, UniProt Q14671 828-1176, N971W;H972G;Q975V)
# Method in brief: as §1
# PUM1 PUF domain R6-DWG = target: T2, PUM1 PUF domain R6-DWG (Homo sapiens, UniProt Q14671 828-1176, N1043D;Y1044W;Q1047G)
# T2 sequence: T1 sequence with R216D, Y217W
# Method in brief: as §1
# PUM1 PUF domain R6-AWV = target: T3, PUM1 PUF domain R6-AWV (Homo sapiens, UniProt Q14671 828-1176, N1043A;Y1044W;Q1047V)
# T3 sequence: T1 sequence with R216A, Y217W, G220V
# Method in brief: as §1
# PUM1 PUF domain R7-LYW = PUM1 PUF domain R7-LYW (Homo sapiens, UniProt Q14671 828-1176, S1079L;N1080Y;E1083W)
# Method in brief: as §1
# PUM1 PUF domain R2-KLV = PUM1 PUF domain R2-KLV (Homo sapiens, UniProt Q14671 828-1176, N899K;Y900L;Q903V)
# Method in brief: as §1
# [1] = target: T4, PUM1 PUF domain R1-QFR R2-VFQ R6-SWD (Homo sapiens, UniProt Q14671 828-1176, S863Q;R864F;Q867R;N899V;Y900F;N1043S;Y1044W;Q1047D)
# T4 sequence: T1 sequence with S36Q, R37F, Q40R, N72V, Y73F, R216S, Y217W, G220D
# Method in brief: as §1
sequence,measurement,setting,value
GGCUAGAACUAGUGGAUCCCCCGGCGCCCGGCGGCUCGAGCCCGGGUAAGUGUAAAUAGUCUGCAUGCCGCCGGGCGCCAUGCCUGCAGGUCGACUCUAGAAAACAUG,binding signal,PUM1 PUF domain R4-GHW,5.62 log2 enrichment (interaction score)
same,binding signal,PUM1 PUF domain R4-CMN,3.59 log2 enrichment (interaction score)
same,binding signal,PUM1 PUF domain R6-RYG,2.84 log2 enrichment (interaction score)
same,binding signal,PUM1 PUF domain R8-RRY,0.87 log2 enrichment (interaction score)
same,binding signal,PUM1 PUF domain R4-WGV,3.11 log2 enrichment (interaction score)
same,binding signal,PUM1 PUF domain R6-DWG,4.07 log2 enrichment (interaction score)
GGCUAGAACUAGUGGAUCCCCCGGCGCCCGGCGGCUCGAGCCCGGGUAAGCGUAAAUAGUCUGCAUGCCGCCGGGCGCCAUGCCUGCAGGUCGACUCUAGAAAACAUG,binding signal,PUM1 PUF domain R8-RRY,2.72 log2 enrichment (interaction score)
GGCUAGAACUAGUGGAUCCCCCGGCGCCCGGCGGCUCGAGCCCGGGUAAGUGUACAUAGUCUGCAUGCCGCCGGGCGCCAUGCCUGCAGGUCGACUCUAGAAAACAUG,binding signal,PUM1 PUF domain R4-GHW,4.34 log2 enrichment (interaction score)
same,binding signal,PUM1 PUF domain R4-WGV,3.2 log2 enrichment (interaction score)
GGCUAGAACUAGUGGAUCCCCCGGCGCCCGGCGGCUCGAGCCCGGGUAAGUGAAAAUAGUCUGCAUGCCGCCGGGCGCCAUGCCUGCAGGUCGACUCUAGAAAACAUG,binding signal,PUM1 PUF domain R6-RYG,0.78 log2 enrichment (interaction score)
same,binding signal,PUM1 PUF domain R6-AWV,2.78 log2 enrichment (interaction score)
GGCUAGAACUAGUGGAUCCCCCGGCGCCCGGCGGCUCGAGCCCGGGUAAGUUUAAAUAGUCUGCAUGCCGCCGGGCGCCAUGCCUGCAGGUCGACUCUAGAAAACAUG,binding signal,PUM1 PUF domain R7-LYW,4.45 log2 enrichment (interaction score)
GGCUAGAACUAGUGGAUCCCCCGGCGCCCGGCGGCUCGAGCCCGGGUAAGUGUAUAUAGUCUGCAUGCCGCCGGGCGCCAUGCCUGCAGGUCGACUCUAGAAAACAUG,binding signal,PUM1 PUF domain R4-GHW,4.35 log2 enrichment (interaction score)
same,binding signal,PUM1 PUF domain R4-WGV,3.61 log2 enrichment (interaction score)
GGCUAGAACUAGUGGAUCCCCCGGCGCCCGGCGGCUCGAGCCCGGGUAAGUGUAAAGAGUCUGCAUGCCGCCGGGCGCCAUGCCUGCAGGUCGACUCUAGAAAACAUG,binding signal,PUM1 PUF domain R2-KLV,6.33 log2 enrichment (interaction score)
GGCUAGAACUAGUGGAUCCCCCGGCGCCCGGCGGCUCGAGCCCGGGUAAGUGGAAAACGUCUGCAUGCCGCCGGGCGCCAUGCCUGCAGGUCGACUCUAGAAAACAUG,binding signal,[1],5 log2 enrichment (interaction score)
